Reference: PubChem BioAssay (NCATS)
Inconclusive results are not listed. Where a call stands in place of a potency, no number is given. Unmarked numbers belong to inactive results. Calls of active or inactive are those of the source. Calls follow the shape of the dose curve; as a rule, active = well fitted curve in the direction sought with a large enough effect; inconclusive = small, poorly fitted or top-dose-only effect, or another doubt; inactive = no such curve, though single readings can be large; an effect the other way counts as inactive or inconclusive. Bridge positions count the residues as written; N and C are the ends. Square brackets hold non-standard residues; d marks the D form. Peptide text beside a SMILES is read from it. NMeY = CN[CH](Cc1ccc(O)cc1)C(=O)O

Key:
[1] = target: Cellular tumor antigen p53 (Homo sapiens) (UniProt P04637); experiment: Primary qHTS for small molecule compounds that upregulate eGFP-tagged delta133p53alpha (in N-terminal) cells. (AID 2060322); conditions: NCI-H358 eGFP-delta133p53alpha fluorescence, 24 h; activation: active compounds read high; also: nearly all actives have a fitted effect of over 75% in size; also: potency is read from the fitted curve at half-maximal effect;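 as to activation: cells pre-induced with doxycycline then dosed without doxycycline; series mostly up to about 56 µM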
Cellular tumor antigen p53 (Homo sapiens), sequence (P04637 whole entry, looked up): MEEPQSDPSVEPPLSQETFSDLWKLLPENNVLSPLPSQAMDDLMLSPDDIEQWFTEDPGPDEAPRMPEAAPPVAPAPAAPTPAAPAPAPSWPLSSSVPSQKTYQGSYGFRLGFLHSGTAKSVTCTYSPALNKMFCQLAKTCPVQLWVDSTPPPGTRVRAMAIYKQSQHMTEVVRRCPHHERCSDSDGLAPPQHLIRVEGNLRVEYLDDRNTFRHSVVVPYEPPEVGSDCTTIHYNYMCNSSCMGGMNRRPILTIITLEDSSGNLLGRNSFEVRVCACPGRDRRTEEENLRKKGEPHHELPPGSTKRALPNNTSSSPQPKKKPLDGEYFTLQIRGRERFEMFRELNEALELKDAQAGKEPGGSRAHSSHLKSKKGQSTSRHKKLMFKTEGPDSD
Procedure, shortened: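 NCI-H358 cells pre-induced 24 h with 10 ng/ml doxycycline for eGFP-delta133p53alpha, plated dox-free and exposed 24 h at 37C to titrated compounds. Fixed, Hoechst-stained; gated GFP peak intensity by laser scanning cytometry, normalized to DMSO (0%) and 57.5 uM 5-azacytidine (100%).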

[2] = target: Aldehyde dehydrogenase, mitochondrial (Homo sapiens) (UniProt P05091); experiment: qHTS for Inhibitors of the Aldehyde Dehydrogenase Family (ALDH2) Primary screen (AID 2061308); also: nearly all actives have a fitted effect of over 55% in size
[3] = target: Retinaldehyde dehydrogenase 3 (Homo sapiens) (UniProt P47895); experiment: qHTS for Inhibitors of the Aldehyde Dehydrogenase Family (ALDH1A3) Primary screen (AID 2061315)

| Structure (SMILES) | activation [1] | Potency [2] | Potency [3] | activity change, negative = inhibition [2] | activity change, negative = inhibition [3] | Potency [1] |
| --- | --- | --- | --- | --- | --- | --- |
| CC(C)C1=CC2=CCC3[C@](C)(CCC[C@@]3(C)C(=O)O)C2CC1=O (some centres not stated) | 8.93% | inactive | inactive | – | – | – |
| O=S(=O)(c1ccccc1)c1cnc2c(N3CCNCC3)cccc2c1 | 27% | inactive | inactive | – | – | – |
| C/C=C\NC(=O)C1NC(=O)C(CC(N)=O)NC(=O)C(NC(=O)C(=O)C(C)CC)Cc2ccc(O)c(c2)-c2cccc3c2NC(=O)C3(O)C1O (configuration not stated) | 3.82% | inactive | inactive | – | – | – |
| C[C@@]12C[C@]3(O)O[C@H](O1)[C@]1(COC(=O)c4ccccc4)[C@H]3C[C@@]12O[C@@H]1O[C@H](COC(=O)c2ccccc2)[C@@H](O)[C@H](O)[C@H]1O | -5.34% | inactive | inactive | – | – | – |
| CC(C)C[C@H](CC(=O)NO)C(=O)N[C@H](C(=O)N[C@@H](C)C(=O)NCCN)C(C)(C)C | 3.67% | – | – | 1.06% [at 11.2 µM] | -12.1% [at 11.2 µM] | – |
| CC1=C(COC2OC(CO)C(O)C(O)C2O)C(C(CO)C(=O)O)CC1 (configuration not stated) | -6.87% | inactive | inactive | – | – | – |
| CCC(C)C1NC(=O)C2CCCN2C(=O)C(NC(C)=O)C(C)OC(=O)C(Cc2ccc(OC)cc2)N(C)C(=O)C2CCCN2C(=O)C(C(C)C)NC1=O (configuration not stated) (Ac-TPIVP[NMeY](Me); ester 1-C; configuration not given here) | 15.3% | inactive | inactive | – | – | – |
| C=C1C(=O)OC2/C=C(\C)CC/C=C(\C=O)C(OC)C(OC(=O)C(C)CC)C12 (configuration not stated) | – | inactive | inactive | – | – | 16.6 µM (active) |
| CC1(C)CC[C@]2(C(=O)O[C@@H]3O[C@H](CO)[C@@H](O)[C@H](O)[C@H]3O)CC[C@]3(C)C(=CCC4[C@@]5(C)C[C@@H](O)[C@H](O)C(C)(C)C5CC[C@]43C)C2[C@@H]1O (some centres not stated) | -8.04% | inactive | inactive | – | – | – |
| CC1(CO)CC[C@]2(C(=O)O[C@@H]3O[C@H](CO)[C@@H](O)[C@H](O)[C@H]3O)CC[C@]3(C)C(=CCC4[C@@]5(C)CC[C@H](O[C@@H]6O[C@H](C(=O)O)[C@@H](O)[C@H](O)[C@H]6O)C(C)(C)C5CC[C@]43C)C2C1 (some centres not stated) | -4.46% | inactive | inactive | – | – | – |
| Cc1ccc(Nc2nnc(-c3ccc([N+](=O)[O-])cc3)o2)cc1Cl | 9.82% | inactive | inactive | – | – | – |
| O=C1OC(c2ccc(O)cc2)C(O)=C1Cc1ccccc1 (configuration not stated) | -3.82% | inactive | inactive | – | – | – |
| CCNC(=O)[C@@H]1CCCN1C(=O)[C@H](CCCN=C(N)N)NC(=O)[C@H](CC(C)C)NC(=O)[C@@H](C)NC(=O)[C@H](Cc1ccc(O)cc1)NC(=O)[C@H](CO)NC(=O)[C@H](Cc1c[nH]c2ccccc12)NC(=O)[C@H](Cc1cnc[nH]1)NC(=O)[C@@H]1CCC(=O)N1 | -6.33% | inactive | inactive | – | – | – |
| CC(C)=CCC[C@](C)(O[C@@H]1O[C@H](CO[C@@H]2OC[C@@H](O)[C@H](O)[C@H]2O)[C@@H](O)[C@H](O)[C@H]1O)[C@H]1CC[C@]2(C)[C@@H]1[C@H](O)C[C@@H]1[C@@]3(C)CC[C@H](O[C@@H]4O[C@H](CO)[C@@H](O)[C@H](O)[C@H]4O[C@@H]4O[C@H](CO)[C@@H](O)[C@H](O)[C@H]4O)C(C)(C)[C@@H]3CC[C@]12C | -8.33% | inactive | inactive | – | – | – |
| C[C@@H]1O[C@@H](OC2C(O[C@H]3[C@H](O[C@H]4CC[C@@]5(C)C(CC[C@]6(C)C5CC=C5C7CC(C)(C)CC(O)[C@]7(C)CC[C@]56C)C4(C)C)O[C@H](C(=O)O)[C@@H](O)[C@@H]3O)OC(CO)C(O)C2O)[C@H](O)[C@H](O)[C@H]1O (some centres not stated) | -6.11% | inactive | inactive | – | – | – |
| C[C@@H]1CC[C@H]2C(C)(C)[C@H](O)[C@H](O)C[C@]2(C)[C@@]12Cc1c(O)cc3c(c1O2)CNC3=O | -3.82% | inactive | inactive | – | – | – |
| CC(C)CCC1(O)C(=O)C(C)(C)C(O[C@@H]2O[C@H](CO)[C@@H](O)[C@H](O)[C@H]2O)C(C)(C)C1O (some centres not stated) | 12.5% | inactive | inactive | – | – | – |
| C[C@@H]1O[C@@H](O[C@@H]2[C@@H](O)[C@H](O[C@@H]3[C@@H](O)[C@@H](O)[C@H](O[C@H]4[C@H](OC(=O)[C@]56CCC(C)(C)C[C@H]5C5=CCC7[C@@]8(C)C[C@H](O)[C@H](O[C@@H]9O[C@H](C(=O)O)[C@@H](O)[C@H](O)[C@H]9O)[C@@](C)(CO)C8[C@H](O)C[C@@]7(C)[C@]5(C)C[C@H]6O)O[C@@H](CO)[C@@H]4O)O[C@H]3C)OC[C@H]2O)[C@H](O)[C@H](O)[C@H]1O (some centres not stated) | 12.2% | – | – | 4.77% [at 11.2 µM] | -9.03% [at 11.2 µM] | – |
| C=C(C)[C@@H](C)[C@H]1O[C@]23C[C@]4(CO2)C(CCC2[C@@]5(C)CC[C@H](O[C@@H]6OC[C@H](O)[C@H](O[C@@H]7O[C@H](CO)[C@@H](O)[C@H](O)[C@H]7O)[C@H]6O[C@@H]6O[C@@H](CO)[C@H](O)[C@H]6O)C(C)(C)C5CC[C@]24C)C3[C@@](C)(O)[C@@H]1OC(C)=O (some centres not stated) | -7.63% | inactive | inactive | – | – | – |
| CC1=C(CO)C2(C)CCCC(C)(C)C2C(O)C1O (configuration not stated) | 11.6% | inactive | inactive | – | – | – |
| COC(=O)CCc1cc2ccoc2c(OC)c1O[C@@H]1O[C@H](CO)[C@@H](O)[C@H](O)[C@H]1O | -27.7% | inactive | inactive | – | – | – |
| CC(C)c1cc2c(N3CCN(C4=NCC(C)(C)S4)CC3)ncnc2s1 | 3.67% | inactive | inactive | – | – | – |

| Structure (SMILES) | activation [1] | Potency [2] | Potency [3] | activity change, negative = inhibition [2] | activity change, negative = inhibition [3] | Potency [1] |
| --- | --- | --- | --- | --- | --- | --- |
| C=C1CC[C@H]2[C@@H](/C=C(\C)C(=O)[C@@]3(OC(C)=O)C[C@H](C)[C@H](OC(C)=O)[C@@H]3[C@H]1OC(C)=O)C2(C)C | -20.6% | inactive | inactive | – | – | – |
| COc1cc(/C=C2\CC[C@H]3COC[C@@H](c4cc(F)c(F)c(F)c4)N3C2=O)ccc1-n1cnc(C)c1 | -13.7% | inactive | inactive | – | – | – |
| C[C@@H]1O[C@@H](O[C@H]2CC[C@@]3(C)C(CC[C@]4(C)C3CC=C3[C@@H]5CC(C)(C)CC[C@]5(C(=O)O[C@@H]5O[C@H](CO)[C@@H](O)[C@H](O)[C@H]5O)CC[C@]34C)[C@]2(C)CO)[C@H](O)[C@H](O[C@@H]2O[C@H](CO)[C@@H](O)[C@H](O)[C@H]2O)[C@H]1O (some centres not stated) | -6.11% | inactive | inactive | – | – | – |
| CC1=C(C(=O)OCc2ccccc2)C(c2ccc(-c3ccccc3)cc2)NC(=O)N1CCCCCC(=O)O (configuration not stated) | 12.3% | inactive | inactive | – | – | – |
| C[C@@H]1C[C@@H]([C@@H](O)C(C)(C)O)O[C@H]2C[C@@]3(C)C(=C12)C[C@H](O)[C@H]1[C@@]2(C)CCC(=O)C(C)(C)C2CC[C@@]13C (some centres not stated) | -6.87% | inactive | inactive | – | – | – |
| COc1cc(O)cc(C)c1C(=O)O[C@H]1[C@@H](OC(C)=O)[C@H](n2ccc(=O)[nH]c2=O)O[C@@H]1CO | -32.8% | inactive | inactive | – | – | – |
| COC(O)(CC(C)C)C1Oc2cc(C)[nH]c(=O)c2O1 (configuration not stated) | -26.7% | inactive | inactive | – | – | – |
| CC(=O)O[C@@H]1CC2C(C)(C)C(=O)C=C[C@]2(C)C2CC[C@]3(C)C(=CC(=O)[C@@H]3c3ccoc3)[C@@]21C (some centres not stated) | 1.53% | inactive | inactive | – | – | – |
| CC(C)(C)NCCCNC(=O)c1cccc(Br)c1 | -8.59% | inactive | inactive | – | – | – |
| OC[C@@]1(O)CO[C@H](OC[C@H]2O[C@@H](OC(CCCCc3ccc(O)cc3)CCc3ccc(O)cc3)[C@H](O)[C@@H](O)[C@@H]2O)[C@@H]1O (some centres not stated) | -1.53% | inactive | inactive | – | – | – |
| Cc1cn2cc(CC(=O)N3CCC4(CC3)CN(Cc3ccc(-n5nccn5)cc3Cl)C4)nc2s1 | -8.93% | inactive | inactive | – | – | – |
| C[C@@H]1CC[C@]2(C(=O)O)CC[C@]3(C)C(=CCC4[C@@]5(C)CC[C@H](O)C(C)(C)C5C(O)C[C@]43C)[C@@H]2[C@]1(C)O (some centres not stated) | 0.893% | inactive | inactive | – | – | – |
| CN1c2ccccc2C(=O)N2CCC3c4ccccc4NC3C21 (configuration not stated) | – | inactive | inactive | – | – | 1.66 µM (active) |
| OCC(CO[C@@H]1O[C@H](CO)[C@@H](O)[C@H](O)[C@H]1O)c1ccc2c(c1)OCO2 (some centres not stated) | 24.1% | inactive | inactive | – | – | – |
| COC1CC(=O)C23C(=O)NC(Cc4c[nH]c5ccccc45)C2C(C)C2(C)OC2C3/C=C/CC(C)CC1O (configuration not stated) | – | inactive | inactive | – | – | 13.1 µM (active) |
| CC1=CC(=O)CC(C)(CO[C@@H]2O[C@H](CO)[C@@H](O)[C@H](O)[C@H]2O)C1(O)/C=C/C(C)=C/C(=O)O (some centres not stated) | 0.893% | inactive | inactive | – | – | – |
| Cc1nc(NC(=O)N2CCCC2C(N)=O)sc1-c1csc(C(C)(C)C)n1 (configuration not stated) | 16.1% | inactive | inactive | – | – | – |
| CC(C)(O)c1ccc2c(c1)C(=O)CC1[C@](C)(CO)CCC[C@]21C (some centres not stated) | 26.8% | inactive | inactive | – | – | – |
| COc1ccc(CNC(=O)c2cc(-c3cncc(C)c3)ncc2-c2nccs2)nc1OC | 0.477% | inactive | inactive | – | – | – |
| COc1ccc(CN2C(=O)C(=O)c3cc(S(=O)(=O)N4CCC[C@H]4COc4cccnc4)ccc32)cc1 | 19.7% | inactive | inactive | – | – | – |
| C[C@@H](c1ccccc1)N(C(N)=NC#N)c1cccc2ncccc12 | 2.33% | inactive | inactive | – | – | – |
| CC1(C)CC[C@]2(C(=O)O[C@@H]3O[C@H](CO)[C@@H](O)[C@H](O)[C@H]3O)CC[C@]3(C)C(=CCC4[C@@]5(C)C[C@H](O)[C@H](O[C@@H]6OC[C@@H](O)[C@H](O)[C@H]6O)[C@@](C)(CO)C5CC[C@]43C)C2C1 (some centres not stated) | 11.6% | inactive | inactive | – | – | – |
